Tat export inh = blocks Tat-dependent protein export in E. coli | E. coli MC4100 TorA-mCherry Tat export, fluorescence | inhibition, % at 10 µM | 0.036% of 340,000 active | AID 488895;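 active = mean replicate inhibition at least 50% and at least half of replicates individually reaching 50%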;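 also: exported cargo escapes ClpAP degradation while cytoplasmic cargo is degraded and loses fluorescence; 0% = median of neutral control wells and 100% = median of NaSCN control wells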
AddAB inh = less growth of phage-infected E. coli with AddAB; E. coli expressing H. pylori AddAB, absorbance growth; inhibition, % at 11.9 µM; 0.29% of 330,000 active; in the data active = inhibition above about 12%;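 also: 0% = vehicle wells of infected cells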
E coli growth-1 = bacterial growth inhibition, counter-screen for AddAB inhibitors; E. coli V3065 growth, OD600 absorbance, 18 h; inhibition, % at 11.9 µM; 0.27% of 330,000 active; AID 449728;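 active = inhibition above the campaign's mean inhibition across all tested compounds plus 3 SD, cut at about 9.9% in these data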;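 also: uninfected addAB+ strain grown without phage in ampicillin broth; 0% = DMSO wells and 100% = ciprofloxacin 0.95 µg/ml wells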
E coli growth-2 = inhibitors of Escherichia coli growth; OD600, 23 h; hits give low values; OD600 absorbance (concentration not given with the values); 0.21% of 330,000 active; AID 1053175;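 active = OD600 absorbance below the run mean of sample wells minus 3.6 SD, in any replicate, cut at about 0.56 in these data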
phage Ecoli inh = E. coli growth loss with phage present | growth absorbance | inhibition, % at 11.9 µM | 0.26% of 360,000 active; in the data active = inhibition above about 11%
AddAB confirm = growth loss of T4-infected E. coli expressing H. pylori AddAB, confirmed | 64% of 880 active | inhibition, % at 11.9 µM | shares compounds with AddAB inh | AID 488942 | E. coli V3065 expressing H. pylori AddAB, T4 phage, OD; T4 phage with gene 2 nonsense mutations;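 active = mean inhibition above a set limit taken from the earlier primary screen, cut at about 13% in these data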;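 also: higher means less bacterial growth since AddAB block lets phage replicate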
RecBCD counter = reduces growth of phage-infected RecBCD+ E. coli, AddAB inhibitor counter-screen; shares compounds with AddAB inh; E. coli V66 + mutant T4 phage, OD growth; inhibition, % at 11.9 µM; 73% of 880 active; AID 488955;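 active = mean inhibition above the mean of solvent-only control wells plus 3 SD, cut at about 4% in these data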;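 also: optical density read after an 18 h incubation at 37 °C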
bact viab count = counter-screen for AddAB inhibitors: inhibitors of bacterial viability | inhibition, % at 11.9 µM | 35% of 880 active | AID 488956 | shares compounds with AddAB inh | absorbance (AddAB counterscreen); in the data active = inhibition above about 25%
RecBCD conf = confirmation: growth loss of phage-infected RecBCD+ E. coli (RecBCD inhibitor screen) | E. coli V66 + T4 2- phage, growth OD | inhibition, % at 11.9 µM | 45% of 890 active | shares compounds with phage Ecoli inh;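 active = mean inhibition over triplicates exceeding the hit threshold derived in the original primary screen, cut at about 11% in these data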
Ecoli viability = inhibits E. coli viability, flagging RecBCD hits as nonselective | inhibition, % at 11.9 µM | shares compounds with phage Ecoli inh | absorbance (OD) growth | AID 651983 | 29% of 890 active; in the data active = inhibition above about 20%;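 also: E. coli strain V66 grown with compound alone and no phage infection; 0% = bacteria with DMSO vehicle only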
AddAB phage OD = growth loss of phage-infected AddAB E. coli, RecBCD counter-screen | 45% of 890 active | E. coli expressing H. pylori AddAB + T4 phage, OD growth; gene 2 mutant T4, recBCD-deleted host | inhibition, % at 11.9 µM | shares compounds with phage Ecoli inh | AID 651984;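 active = mean inhibition above the solvent-only control wells' mean plus 3 SD, cut at about 22% in these data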;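 also: higher means less bacterial growth from phage killing when AddAB is blocked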
The depositor's hits bear a star. A selection: hits, their analogues and other compounds. The true share with any hit is near 0.5%.

For FC(F)(F)c1cccc(NC(=S)NNC(=S)Nc2cccc(C(F)(F)F)c2)c1 the results were AddAB inh -3 and E coli growth-1 0.
Screening Oc1c(N=Nc2ccccn2)ccc2ccccc12 returned Tat export inh 2, AddAB inh 20*, E coli growth-1 18*, E coli growth-2 0.75, phage Ecoli inh 18*, AddAB confirm 21*, RecBCD counter 17*, bact viab count 18, RecBCD conf 12*, Ecoli viability 13 and AddAB phage OD 26*.
`NC(=O)c1oc2ccccc2c1NC(=O)c1ccc([N+](=O)[O-])o1` gave Tat export inh -3, AddAB inh 99*, E coli growth-1 99*, E coli growth-2 0.49*, phage Ecoli inh 23*, AddAB confirm 101*, RecBCD counter 26*, bact viab count 101*, RecBCD conf 18*, Ecoli viability 22* and AddAB phage OD 100*.
Screening O=C(c1ccc([N+](=O)[O-])o1)N1CCc2ccccc21 returned Tat export inh 6, AddAB inh 97*, E coli growth-1 94*, E coli growth-2 0.46*, phage Ecoli inh 21*, AddAB confirm 102*, RecBCD counter 20*, bact viab count 84*, RecBCD conf 10, Ecoli viability 13 and AddAB phage OD 98*.
Cn1c(O)c(/C=N/NC(=O)c2cc3ccccc3cc2O)c2ccccc21 was read as Tat export inh 4, AddAB inh 23*, E coli growth-1 25*, phage Ecoli inh 22*, AddAB confirm 25*, RecBCD counter 25*, bact viab count 22, RecBCD conf 19*, Ecoli viability 23* and AddAB phage OD 30*.
`Fc1ccc(NC(=S)NCc2ccccc2)cc1` gave Tat export inh 14, AddAB inh 2, E coli growth-1 1, E coli growth-2 0.65 and phage Ecoli inh 3.
Screening COc1cccc(/C=N/NC(=O)c2ccc(-c3ccccc3)cc2)c1O returned Tat export inh 2, AddAB inh 19*, E coli growth-1 17*, phage Ecoli inh 19*, AddAB confirm 6, RecBCD counter 16*, bact viab count 4, RecBCD conf 7, Ecoli viability 10 and AddAB phage OD 19.
CCn1cc(C(=O)N[C@@H](C)C(=O)NCCCO)c(=O)c2cc3c(cc21)OCO3 was read as Tat export inh 4, E coli growth-2 0.58 and phage Ecoli inh 2.
`CCCC(=O)NC(c1cccs1)c1cc([N+](=O)[O-])c2cccnc2c1O` (configuration not stated) gave Tat export inh -7, AddAB inh 5, E coli growth-1 -1, E coli growth-2 0.66 and phage Ecoli inh 3.
For O=C(NNC(=O)c1ccc2ccccc2c1O)c1ccccc1Cl the results were Tat export inh -4, AddAB inh 14*, E coli growth-1 15*, E coli growth-2 0.71, phage Ecoli inh 12*, AddAB confirm 10, RecBCD counter 10*, bact viab count 8, RecBCD conf -1, Ecoli viability 0 and AddAB phage OD 6.
Screening O=C(NCc1ccccc1)C(c1ccccc1)N(C(=O)c1csnn1)C1CC1 (configuration not stated) returned Tat export inh -2, AddAB inh 3, E coli growth-1 1, E coli growth-2 0.71 and phage Ecoli inh 3.

Screens from PubChem BioAssay.
